Calls of active or inactive are those of the source. How the source made its calls: active means hit-call score of the fitted dose curve at least 0.9, where 1 is the maximum; inactive means score below 0.9.
How the values were obtained:
[1] = ATG_CRE_CIS: Attagene CIS-FACTORIAL HepG2 Assay for human cAMP Responsive Element (CRE) binding protein 3 (AID 2282926); conditions: HepG2 CRE cis-reporter, Attagene multiplexed mRNA; actives raise or lower the signal
Outline: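 Transfected HepG2 were treated for 24 hours, then RNA was extracted and reporter cDNA amplified with sequence-specific primers. Labelled fragments were separated by capillary electrophoresis, and the CRE signal was fitted bidirectionally with DMSO as baseline.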

[2] = target: CCAAT/enhancer-binding protein beta (Homo sapiens) (UniProt P17676); test: ATG_C_EBP_CIS: Attagene CIS-FACTORIAL HepG2 Assay for human CCAAT/Enhancer Binding Protein (C/EBP) beta (AID 2282927); conditions: HepG2 Attagene cis-factorial transcription factor reporter; actives raise or lower the signal
Chain of CCAAT/enhancer-binding protein beta (Homo sapiens) (P17676 whole entry, looked up): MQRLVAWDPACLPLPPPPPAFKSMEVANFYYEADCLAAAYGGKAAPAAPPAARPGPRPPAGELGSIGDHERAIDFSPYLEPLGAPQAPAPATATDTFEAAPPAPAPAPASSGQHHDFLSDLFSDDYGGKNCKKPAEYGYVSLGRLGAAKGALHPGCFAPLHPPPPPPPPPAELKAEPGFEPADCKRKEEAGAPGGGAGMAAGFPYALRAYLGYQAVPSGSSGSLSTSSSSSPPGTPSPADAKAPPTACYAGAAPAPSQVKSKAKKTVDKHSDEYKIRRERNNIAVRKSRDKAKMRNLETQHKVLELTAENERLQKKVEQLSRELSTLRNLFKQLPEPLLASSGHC
Outline: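 Transiently transfected HepG2 (MRTU library, endogenous TF-driven promoters); 24 h dosing; total RNA → oligo(dT) RT → PCR → 6-FAM primer extension → HpaI digest → CE; fit bidirectionally vs DMSO.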

[3] = ATG_CMV_CIS: Attagene CIS-FACTORIAL HepG2 Assay for human CMV (Internal Marker) (AID 2282928); conditions: HepG2 CMV promoter reporter, transcription factor profiling; actives raise or lower the signal;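 further: endpoint acts as a background internal control marker rather than a target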
Outline: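 CMV internal-marker background readout in transiently transfected HepG2 cells bearing cis-regulated reporter units. Reporter mRNA is measured 24 h after dosing by RT-PCR and capillary electrophoresis, with bidirectional fitting against DMSO.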

[4] = ATG_DR4_LXR_CIS: Attagene CIS-FACTORIAL HepG2 Assay for human Liver X Receptor (LXR), DR4 submotif (AID 2282929); conditions: HepG2 Attagene DR4 cis-reporter, mRNA transcription; actives raise or lower the signal
Outline: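 HepG2 cells transiently transfected with cis-promoter-driven multiplexed reporter units (DR4 element) were dosed for 24 h. Reporter mRNA was quantified by RT-PCR, fluorescent primer extension, HpaI digestion and capillary electrophoresis; bidirectional fitting versus DMSO baseline.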

[5] = target: Aryl hydrocarbon receptor (Homo sapiens) (UniProt P35869); test: ATG_Ahr_CIS: Attagene CIS-FACTORIAL HepG2 Assay for human Aryl Hydrocarbon Receptor (Ahr) (AID 2282930); conditions: HepG2 AhR cis-factorial reporter transcription; actives raise or lower the signal
Chain of Aryl hydrocarbon receptor (Homo sapiens) (P35869 whole entry, looked up): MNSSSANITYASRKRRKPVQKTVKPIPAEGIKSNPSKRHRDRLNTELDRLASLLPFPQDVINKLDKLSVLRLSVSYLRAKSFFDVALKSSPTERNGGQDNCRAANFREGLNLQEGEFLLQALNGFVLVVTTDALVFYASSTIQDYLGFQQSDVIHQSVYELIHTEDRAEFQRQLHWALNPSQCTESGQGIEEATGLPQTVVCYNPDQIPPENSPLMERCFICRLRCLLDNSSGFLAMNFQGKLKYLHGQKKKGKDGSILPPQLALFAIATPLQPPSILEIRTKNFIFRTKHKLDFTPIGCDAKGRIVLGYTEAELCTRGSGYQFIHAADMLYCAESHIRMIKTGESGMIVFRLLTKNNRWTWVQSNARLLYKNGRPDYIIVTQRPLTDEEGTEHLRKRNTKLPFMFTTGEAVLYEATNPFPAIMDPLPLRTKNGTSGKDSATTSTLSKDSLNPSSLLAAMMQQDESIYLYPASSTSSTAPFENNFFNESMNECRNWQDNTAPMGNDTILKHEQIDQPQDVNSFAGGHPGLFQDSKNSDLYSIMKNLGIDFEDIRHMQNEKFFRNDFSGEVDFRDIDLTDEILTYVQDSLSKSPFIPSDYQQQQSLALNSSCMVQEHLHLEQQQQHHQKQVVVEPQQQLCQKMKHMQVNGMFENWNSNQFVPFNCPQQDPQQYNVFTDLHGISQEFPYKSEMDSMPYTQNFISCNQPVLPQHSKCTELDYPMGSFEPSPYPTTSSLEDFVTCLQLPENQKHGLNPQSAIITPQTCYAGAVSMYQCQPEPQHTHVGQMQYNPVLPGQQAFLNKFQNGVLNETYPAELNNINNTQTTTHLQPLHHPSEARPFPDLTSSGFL
Outline: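 Read-out: reporter mRNA quantified by RT-PCR with fluorescent primer extension and capillary electrophoresis. Human HepG2 liver cells carried transfected cis-promoter reporter units and were exposed to chemical for 24 h; gain or loss fitted relative to DMSO.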

[6] = ATG_AP_1_CIS: Attagene CIS-FACTORIAL HepG2 Assay for human Activator Protein 1 (AP-1) (AID 2282931); conditions: HepG2 Attagene cis-factorial AP-1 reporter mRNA; actives raise or lower the signal
Outline: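 HepG2 cells transiently transfected with cis-element-driven multiplex reporter units; 24 h compound exposure. Reporter mRNA quantified by RT-PCR, FAM-labelled fragments resolved by capillary electrophoresis; bidirectional fit versus DMSO baseline.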

[7] = ATG_AP_2_CIS: Attagene CIS-FACTORIAL HepG2 Assay for human Activator Protein 2 (AP-2) (AID 2282932); conditions: HepG2 AP-2 cis-reporter, Attagene transcription factor profiling; actives raise or lower the signal
Outline: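 Multiplexed mRNA reporter assay in HepG2: cis-regulated units report endogenous factor activity after 24 h treatment. Fluorescence from capillary electrophoresis of RT-PCR products gives the signal, with DMSO as baseline.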

[8] = ATG_BRE_CIS: Attagene CIS-FACTORIAL HepG2 Assay for human Bone Morphogenetic Protein (BMP) Response Element (BRE) (AID 2282933); conditions: HepG2 BMP response element reporter, Attagene transcription factor profiling; actives raise or lower the signal
Outline: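 Endogenous transcription factor activity at a BMP response element was monitored in transfected HepG2 cells 24 h after dosing. Fluorescent RT-PCR products were resolved by capillary electrophoresis, and activity was fitted in both directions versus DMSO.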

[9] = target: Retinoic acid receptor alpha (Homo sapiens) (UniProt P10276); test: ATG_DR5_RAR_CIS: Attagene CIS-FACTORIAL HepG2 Assay for human Retinoic Acid Receptor Alpha (RARE), DR5 submotif (AID 2282934); conditions: HepG2 Attagene cis-factorial RARE DR5 reporter, mRNA; actives raise or lower the signal
Chain of Retinoic acid receptor alpha (Homo sapiens) (P10276 whole entry, looked up): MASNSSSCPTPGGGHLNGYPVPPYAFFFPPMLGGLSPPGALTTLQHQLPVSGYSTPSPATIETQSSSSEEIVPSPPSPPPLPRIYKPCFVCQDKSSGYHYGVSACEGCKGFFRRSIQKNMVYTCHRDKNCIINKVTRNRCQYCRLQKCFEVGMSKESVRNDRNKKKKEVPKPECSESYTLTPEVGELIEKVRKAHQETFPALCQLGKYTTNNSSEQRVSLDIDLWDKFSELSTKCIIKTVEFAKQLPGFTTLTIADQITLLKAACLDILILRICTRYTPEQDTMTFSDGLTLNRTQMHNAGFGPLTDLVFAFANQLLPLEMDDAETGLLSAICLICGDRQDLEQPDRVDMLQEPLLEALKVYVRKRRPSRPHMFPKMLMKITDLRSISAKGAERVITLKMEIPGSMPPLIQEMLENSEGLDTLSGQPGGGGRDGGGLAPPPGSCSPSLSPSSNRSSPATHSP
Outline: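 Read-out: DR5-driven reporter transcript measured by RT-PCR, 6-FAM primer extension, HpaI digest and capillary electrophoresis. Human HepG2 liver cells carry transiently transfected cis-element reporter constructs; dosing lasts 24 h. Gain or loss of signal fitted against DMSO baseline.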

[10] = target: Transcription factor E2F1 (Homo sapiens) (UniProt Q01094); test: ATG_E2F_CIS: Attagene CIS-FACTORIAL HepG2 Assay for human E2F Transcription Factor 1 (AID 2282935); conditions: HepG2 Attagene cis-reporter, E2F reporter RNA transcripts; actives raise or lower the signal
Chain of Transcription factor E2F1 (Homo sapiens) (Q01094 whole entry, looked up): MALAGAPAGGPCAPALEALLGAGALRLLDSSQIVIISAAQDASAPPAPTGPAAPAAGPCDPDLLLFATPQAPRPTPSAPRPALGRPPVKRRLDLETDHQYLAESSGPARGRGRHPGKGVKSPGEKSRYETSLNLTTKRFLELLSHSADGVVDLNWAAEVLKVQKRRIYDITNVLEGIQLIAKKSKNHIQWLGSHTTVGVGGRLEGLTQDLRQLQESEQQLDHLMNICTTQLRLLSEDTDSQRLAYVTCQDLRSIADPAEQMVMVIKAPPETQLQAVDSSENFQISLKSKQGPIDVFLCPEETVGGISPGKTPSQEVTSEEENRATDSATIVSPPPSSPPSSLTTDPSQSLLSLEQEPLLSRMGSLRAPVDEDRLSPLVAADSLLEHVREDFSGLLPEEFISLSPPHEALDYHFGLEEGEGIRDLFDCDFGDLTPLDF
Outline: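 Measures reporter transcript levels via RT-PCR with capillary electrophoresis detection in HepG2 cells harboring cis-regulated reporter units; 24 h post-dose; bidirectional curve fitting with DMSO as baseline.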

[11] = ATG_E_Box_CIS: Attagene CIS-FACTORIAL HepG2 Assay for human Enhancer Box (E-box) (AID 2282936); conditions: HepG2 E-box cis-reporter transcription, actives raise or lower the signal
Outline: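 First, HepG2 cells receive multiple cis-regulated reporter constructs by transient transfection. Next, chemicals are applied for 24 h. Finally, reporter mRNA is quantified via RT-PCR and capillary electrophoresis, with DMSO as baseline.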

[12] = ATG_M_61_CIS: Attagene CIS-FACTORIAL HepG2 Assay for M61 Transcription Factor (Internal Marker) (AID 2282937); conditions: HepG2 Attagene CIS-FACTORIAL M61 internal marker reporter; actives raise or lower the signal
Outline: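 HepG2 cells transiently transfected with cis-element-driven multiple reporter transcription units, dosed for 24 h. Reporter mRNA measured by RT-PCR, 6-FAM primer-extension labelling, HpaI digestion and capillary electrophoresis; bidirectional fit versus DMSO baseline.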

[13] = ATG_EGR_CIS: Attagene CIS-FACTORIAL HepG2 Assay for human Early Growth Response 1 (EGR1) (AID 2282938); conditions: HepG2 Attagene CIS-FACTORIAL EGR reporter mRNA; actives raise or lower the signal
Outline: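 HepG2 cells transiently transfected with cis-promoter-driven multiplexed reporter transcription units; reporter mRNA measured 24 h after compound dosing by RT-PCR, 6-FAM primer extension, HpaI digestion and capillary electrophoresis. Bidirectional fit versus DMSO baseline.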

[14] = ATG_M_19_CIS: Attagene CIS-FACTORIAL HepG2 Assay for M19 Transcription Factor (Internal Marker) (AID 2282939); conditions: HepG2 Attagene CIS-FACTORIAL M19 internal marker reporter; actives raise or lower the signal
Outline: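 Background-control endpoint from a multiplexed HepG2 reporter panel. Cells carrying cis-regulated reporter constructs are treated 24 h, then reporter transcripts are amplified, fluorescently labelled and sized by capillary electrophoresis. DMSO defines baseline.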

[15] = ATG_Ets_CIS: Attagene CIS-FACTORIAL HepG2 Assay for human Erythroblast Transformation Specific (ETS) (AID 2282941); conditions: HepG2 ETS cis-reporter transcription, actives raise or lower the signal
Outline: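 HepG2 cells transfected with multiple cis-regulated reporter units measuring endogenous ETS-driven transcription, 24 h after dosing. Reporter mRNA quantified by RT-PCR with capillary electrophoresis; bidirectional fit relative to DMSO.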

[16] = target: Hepatocyte nuclear factor 3-beta (Homo sapiens) (UniProt Q9Y261); test: ATG_FoxA2_CIS: Attagene CIS-FACTORIAL HepG2 Assay for human Forkhead box A2 (FOXA2) (AID 2282942); conditions: HepG2 cis-reporter transcription factor activity, 24 h; actives raise or lower the signal
Chain of Hepatocyte nuclear factor 3-beta (Homo sapiens) (Q9Y261 whole entry, looked up): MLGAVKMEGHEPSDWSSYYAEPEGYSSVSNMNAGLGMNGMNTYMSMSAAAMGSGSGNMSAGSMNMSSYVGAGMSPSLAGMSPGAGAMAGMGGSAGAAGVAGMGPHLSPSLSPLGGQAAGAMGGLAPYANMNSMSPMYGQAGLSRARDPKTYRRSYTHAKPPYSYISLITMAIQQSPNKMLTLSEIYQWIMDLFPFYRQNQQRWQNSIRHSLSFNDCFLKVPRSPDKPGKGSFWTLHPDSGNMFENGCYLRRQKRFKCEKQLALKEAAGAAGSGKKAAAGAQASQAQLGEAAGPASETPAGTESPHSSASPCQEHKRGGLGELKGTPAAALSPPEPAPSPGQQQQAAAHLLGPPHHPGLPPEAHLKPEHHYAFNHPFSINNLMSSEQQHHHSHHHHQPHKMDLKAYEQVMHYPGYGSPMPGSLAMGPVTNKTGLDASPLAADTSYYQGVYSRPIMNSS
Outline: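 HepG2 cells transiently transfected with multiple cis-regulated reporter transcription units, dosed for 24 h. Reporter mRNA measured by RT-PCR, 6-FAM labelling, HpaI digestion and capillary electrophoresis; bidirectional fitting against DMSO baseline.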

[17] = ATG_FoxO_CIS: Attagene CIS-FACTORIAL HepG2 Assay for human Forkhead box O (FoxO) (AID 2282943); conditions: HepG2 Attagene cis-reporter, FoxO element, mRNA; actives raise or lower the signal
Outline: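 Read-out: fluorescence of 6-FAM-labelled reporter cDNA fragments resolved by capillary electrophoresis. Transiently transfected HepG2 cells were dosed for 24 h; activity fitted in both directions relative to DMSO controls.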

[18] = ATG_GATA_CIS: Attagene CIS-FACTORIAL HepG2 Assay for human GATA Binding Protein (AID 2282944); conditions: HepG2 GATA cis-element reporter, Attagene multiplex mRNA; actives raise or lower the signal
Outline: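 Endogenous transcription factor activity was captured through cis-promoter-driven reporters in transfected HepG2 cells. After 24 h exposure, reporter transcripts were quantified by RT-PCR with fluorescent capillary electrophoresis, and responses fitted both directions against DMSO.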

[19] = ATG_GLI_CIS: Attagene CIS-FACTORIAL HepG2 Assay for human Zinc Finger Protein GLI1 (AID 2282945); conditions: HepG2, Attagene cis-factorial reporter mRNA, GLI element; actives raise or lower the signal
Outline: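 Transiently transfected HepG2 cells report endogenous transcription factor activity via cis-element-driven reporter units. After 24 h compound exposure, reporter mRNA was measured by RT-PCR with capillary electrophoresis; bidirectional fitting against DMSO baseline.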

[20] = ATG_ERE_CIS: Attagene CIS-FACTORIAL HepG2 Assay for Estrogen Response Element (ERE) (AID 2282940); conditions: HepG2 ERE cis-reporter, Attagene RNA transcript; actives raise or lower the signal
Outline: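 Cells used were human hepatoma HepG2, transfected with multiple reporter transcription units under cis-regulatory promoters. Reporter mRNA, read 24 h post-dosing via fluorescent RT-PCR products on capillary electrophoresis, was fitted bidirectionally relative to DMSO.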

Measured: AC50

CC1CC(OC(=O)c2ccccc2O)CC(C)(C)C1 (stereo not given)
active: [3] 100 µM | [6] 69.4 µM
not listed: [20]
inactive: all other assays above

CCCCOCCOCCSC#N
not listed: [20]
inactive: all other assays above

C[C@H]1C[C@@H]2[C@H]([C@@H](O)C[C@@]3(C)[C@H]2CC[C@]3(O)C(=O)CO)[C@@]2(C)C=CC(=O)C=C12
not listed: [20]
inactive: all other assays above

CCN(CC)c1ccc(C(=C2C=CC(=[N+](CC)CC)C=C2)c2ccc(S(=O)(=O)O)cc2S(=O)(=O)[O-])cc1
not listed: [20]
inactive: all other assays above

CCCCCCCCCCCCCCCCCC(=O)OCC(CC)CCCC (stereo not given)
not listed: [20]
inactive: all other assays above

CCCCCCOC(=O)CCCCC
not listed: [20]
inactive: all other assays above

CC1(C)C(=O)N(Br)C(=O)N1Cl
not listed: [20]
inactive: all other assays above

CCCCCOC(=O)CCC
not listed: [20]
inactive: all other assays above

C=C[C@@H](C)CCC=C(C)C
not listed: [11] | [17] | [20]
inactive: all other assays above

O=S(=O)(O)NC1CCCCC1
not listed: [11] | [20]
inactive: all other assays above

OCCOc1cccc(OCCO)c1
not listed: [15] | [20]
inactive: all other assays above

NCCNCCN
not listed: [11] | [20]
inactive: all other assays above

CC1CCC(C(C)CS)CC1S (stereo not given)
active: [1] 33.4 µM | [5] 45.9 µM | [10] 55.1 µM | [18] 61.1 µM
not listed: [11] | [17] | [20]
inactive: all other assays above

COc1ccc(NC(=O)CC(C)=O)cc1
not listed: [11] | [18] | [20]
inactive: all other assays above

CCO[Si](CCCS)(OCC)OCC
not listed: [20]
inactive: all other assays above

O=C(O)c1cn(C2CC2)c2cc(N3CCNCC3)c(F)cc2c1=O
not listed: [9]
inactive: all other assays above

Reference: PubChem BioAssay (EPA / NIEHS)
